Most compounds without a hit are left out; they make up all but 2.3% or so of the library.
TAG inh = triacylglycerol accumulation inhibition. H9c2 cells, Nile Red lipid (TAG) fluorescence; cells loaded with 200 µM oleic acid. inhibition, % at 12.5 µM. hit rate 0.66% among 230,000. AID 651582;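 active means pattern-corrected inhibition of lipid staining of at least 50% with the nuclear-stain viability signal not falling by more than 50%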;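 further: 0% = DMSO wells and 100% = triacsin C control wells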
Gli-Sufu block = Gli-Sufu pathway antagonism | Sufu-KO-LIGHT fibroblasts, Gli luciferase reporter luminescence | inhibition, % at 5 µM | hit rate 0.74% among 340,000;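 active means inhibition above about 55%, limit read from the data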;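 further: 0% = DMSO-treated cells and 100% = wells with medium but no cells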
697 NFkB inh = inhibitors of the PMA/ionomycin-induced NF-kB reporter in 697 B cells. 697 B-cell NF-kB luciferase reporter, 16 h. inhibition, % at 4 µM. hit rate 0.33% among 330,000. AID 435022; in the data active means inhibition above about 35%
Jurkat NFkB inh = inhibitors of the PMA/ionomycin-induced NF-kB reporter in Jurkat cells. PMA/ionomycin-induced NF-kB luciferase reporter, luminescence. inhibition, % at 4 µM. hit rate 0.53% among 330,000; in the data active means inhibition above about 50%
Shn3 3UTR inh = inhibitors of Schnurri-3 3'UTR reporter in osteoblasts; hit rate 0.52% among 360,000; Clone20 osteoblast Shn3 3'UTR firefly luciferase, 24 h; inhibition, % at 12.5 µM; AID 588674;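 active means mean inhibition of at least 75% with every replicate also reaching 75%; inconclusive means mean inhibition at least 75% but some replicate below; inactive means mean inhibition below 75%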;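 further: 0% = median of neutral control wells and 100% = pilot-screen positive control compound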
aSyn UTR inh = MLPCN primary screen, SNCA 5' untranslated region; alpha-synuclein 5'UTR reporter, inhibitor activity; inhibition, % (tested at 7.5 µM); hit rate 0.82% among 300,000; in the data active means inhibition above about 60%; inconclusive means no clear call, values can overlap the other calls;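 further: H4 neuroglioblastoma cells stably carrying SNCA 5'UTR luciferase fusion; 0% = DMSO wells and 100% = positive control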
TAG conf = triacylglycerol accumulation inhibition, confirmation. shares compounds with TAG inh. H9c2 lipid accumulation, Nile Red fluorescence; cells loaded with 200 µM oleic acid. inhibition, % at 12.5 µM. hit rate 71% among 990;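 active means mean inhibition across replicates of 40% or more; inactive means mean inhibition below 40%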;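 further: plate controls were DMSO only wells for no effect and Triacsin C treated wells for full effect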
* hit, by the source's call; ? = inconclusive; · = not tested or not shown.

SMILES	TAG inh	Gli-Sufu block	697 NFkB inh	Jurkat NFkB inh	Shn3 3UTR inh	aSyn UTR inh	TAG conf
CCC1=Nc2cc(C(=O)NCCCOC)ccc2Sc2ccccc21	61*	16	5	46	3	74*	45*
O=C(Nc1cccc(Cl)c1)c1nc[nH]c1C(=O)NCCCNC(=O)c1[nH]cnc1C(=O)Nc1cccc(Cl)c1	70*	19	13	3	9	·	85*
O=C(CCl)N(CCCNC(=O)C(F)(F)F)c1ccc([N+](=O)[O-])cc1	68*	6	26	18	-23	-12	56*
CC(=NNC(=O)c1ccncc1)c1cccc(Br)c1	2	1	·	·	1	·	·
O=C(O)CC12CC3CC(C1)CC(n1ncc(NCc4ccco4)c(Cl)c1=O)(C3)C2	9	11	25	3	-14	15	·
C[C@@]12C(=O)Nc3ccc(Br)cc3C(=O)N1[C@H]1c3cc(Cl)ccc3OC[C@@H]1[C@@H]2c1ccccc1	52*	5	23	29	34	·	64*
O=C(O)C1=C2C(=O)Nc3cccc(c32)C2(C1)C(=O)Nc1ccccc12 (stereo not drawn)	-2	·	·	·	-4	·	·
Cc1nn2c(NCc3ccccn3)c3c(nc2c1-c1ccccc1)CCC3	61*	43	6	-2	50	5	40*
COc1ccc(C(=O)NNC(=O)Cc2ccc(-c3ccccc3)cc2)cc1OC	57*	12	13	4	11	34	36
COc1cccc2sc(Nc3nc(-c4cc5ccccc5oc4=O)cs3)nc12	58*	1	·	·	5	12	87*
COc1ccc(C(O)C(CN2CCOCC2)c2ccccc2)cc1F (stereo not drawn)	2	6	-22	-4	9	26	·
O=C1O/C(=C/c2ccccc2)c2ccccc21	·	-16	-19	-1	-43	-25	·
CCOCc1nnc(NC(=O)c2cc(OC)c(OC)cc2[N+](=O)[O-])s1	11	0	20	12	9	-8	·
Cc1ccc(-c2cc(C(F)F)n3ncc(C(=O)N4CCCc5ccccc54)c3n2)cc1	60*	9	8	-9	20	16	30
C#CCOCCOCCOCCNc1nc(N2CCN(C(=O)[C@H](CCCCN)n3cc([C@@H](N)CO)nn3)CC2)nc(N2CCN(C(=O)[C@H](CCCCN)n3cc([C@@H](N)CC(C)C)nn3)CC2)n1	70*	-11	-16	-9	-4	·	-1
O=C(N/N=C\c1ccc(-c2ccc([N+](=O)[O-])cc2)o1)c1ccc2c(c1)OCO2	·	1	-27	-3	-11	4	·
COc1ccc(CCN=C(N)C(C)c2ccccc2)cc1OC (stereo not drawn)	-1	3	13	-6	7	18	·
COc1cccc(OC)c1C1=CC(=O)C[C@H](c2ccc3c(c2)OCO3)C1	-13	4	-11	-5	0	·	·
CCCCCCN(C(=O)CCCCCN1C(=O)NC(c2ccc([N+](=O)[O-])cc2)C(C(=O)OCc2ccccc2)=C1C)C(C(=O)NCCCC)C1CCCCC1 (stereo not drawn)	66*	9	8	·	57	·	56*
C#CCN(C[C@@H]1[C@@H](OC(=O)NCC2CCCCC2)[C@@H](OC(=O)NCC2CCCCC2)CN(C(=O)OC(C)C)N1C(=O)OC(C)C)S(=O)(=O)c1ccc(C)cc1	51*	·	·	·	45	·	61*
C=CCN1C(=O)/C(=C2/Sc3ccccc3N2C)SC1=Nc1ccccc1C	61*	36	-6	-10	16	37	39
COc1ccc(C(=O)Nc2ccc(Cl)cc2C(=O)NCc2ccco2)cc1OC	52*	12	-17	-19	10	13	17
CCOC(=O)c1ccc(NC(=O)/C=C/c2cccs2)cc1	19	-32	-143	-115	-54	-251	·
C=CCOCCN1C(=O)C2C3C=CC(C2C1=O)C1C2C(=O)N(CCOCC=C)C(=O)C2C31 (stereo not drawn)	·	-15	21	3	8	-8	·
C=CCCN(C(CC(C)C)C(=O)OC)S(=O)(=O)c1ccccc1Br (stereo not drawn)	0	8	9	14	18	-5	·
SMILES	TAG inh	Gli-Sufu block	697 NFkB inh	Jurkat NFkB inh	Shn3 3UTR inh	aSyn UTR inh	TAG conf
CC1N=C(N)C(c2nc3ccccc3n2C)=C1O (stereo not drawn)	6	-2	11	1	2	12	·
COc1ccc(-c2cc3nc4c(c(N5CCC6(CC5)OCCO6)n3n2)CCC4)cc1	·	5	-30	-3	-7	19	·
CC(=O)Nc1ccc(C(=O)Nc2cccc(S(=O)(=O)N(C)c3ccccc3)c2)cc1	-9	-22	-2	2	12	·	·
CC(C)(C)c1csc(NC(=O)c2cccs2)n1	73*	-74	-151	-50	-30	-84	34
Cc1ccsc1C(=O)OCC(=O)NCc1ccco1	8	3	12	9	-39	4	·
COc1cc2c(c(OC)c1OC)-c1ccc(SC)c(=O)cc1C(NC=O)CC2 (stereo not drawn)	69*	47	·	·	6	·	47*
CCCCSc1nc2ccc(Nc3nc(N4CCOCC4)nc(N4CCOCC4)n3)cc2s1	80*	8	-12	-4	20	-14	97*
COc1ccc(C(=O)Nc2ccc(C(=O)Nc3cccc(C)c3)cc2)cc1	56*	8	9	12	11	-1	38
Cn1nc(-c2ccc(C(=O)Nc3ccc(F)cc3)cc2)c2ccccc2c1=O	·	21	13	-11	35	28	·
COc1ccc(C[C@H]2CN3C(=NC[C@@H]3Cc3ccc(O)cc3)N2CCNC(=O)c2ccc(C)c(Br)c2)cc1	62*	31	-7	28	31	1	49*
O=C(NC(=S)NCc1ccccc1)c1cccs1	-15	2	-6	-10	3	17	·
CC(C)(C)OC(=O)[C@H](Cc1ccccc1)NC(=O)c1ncn2c1c(=O)[nH]c1ccc(Br)cc12	65*	·	·	·	25	·	77*
COc1ccc2nc3cc([N+](=O)[O-])ccc3c(NNc3ccc([N+](=O)[O-])cc3)c2c1	50*	10	·	·	-30	·	44*
COc1cc(CCCN2CCNC[C@@H]2c2ccccc2)cc(OC)c1OC	85*	3	9	7	7	·	6
CCOC(=O)/C(=N\Nc1ccc(Cl)cc1)c1csc(Nc2ccccc2)n1	75*	17	-27	-14	1	-33	69*
CCC(C)(C)C1CCc2nc3ccccc3c(C(=O)OC(C)C(=O)Nc3c(C)n(C)n(-c4ccccc4)c3=O)c2C1 (stereo not drawn)	·	29	-11	-8	7	29	·
Cc1cc(NC(=O)CCN2C(=O)/C(=C/c3ccccc3Cl)SC2=S)no1	·	-3	0	18	-7	-21	·
COc1ccc(Nc2nc(N)nc(CCl)n2)cc1	25	6	-7	4	-15	-38	·
COc1ccccc1-c1cc(NC=O)c2ncc(-c3cccc(C(=O)N(C)C)c3)n2c1	59*	·	·	·	11	·	68*

Screening results as filed in PubChem.
